PubChem BioAssay
Active and inactive are the calls of the source.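 The calls were made as follows, unless noted: active = calcium signal rise above buffer-control mean plus 5 SD in both duplicates, and also a hit in the primary screen; inactive = the rest.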

target: Short transient receptor potential channel 6 (Mus musculus) (UniProt Q61143); experiment: positive modulators of mouse TRPC6 channel – HEK293 cells, membrane potential dye, duplicate, selectivity assay for TRPC4 potentiator project, confirmation (AID 434952;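 active = compound raising the membrane signal above positive-control mean plus 3 SD in both repeats, and a primary screen hit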); settings: HEK293 TRPC6, membrane potential dye fluorescence, at 10 µM, maximal acetylcholine added after compound; active compounds read high
Sequence (Q61143 whole entry, looked up): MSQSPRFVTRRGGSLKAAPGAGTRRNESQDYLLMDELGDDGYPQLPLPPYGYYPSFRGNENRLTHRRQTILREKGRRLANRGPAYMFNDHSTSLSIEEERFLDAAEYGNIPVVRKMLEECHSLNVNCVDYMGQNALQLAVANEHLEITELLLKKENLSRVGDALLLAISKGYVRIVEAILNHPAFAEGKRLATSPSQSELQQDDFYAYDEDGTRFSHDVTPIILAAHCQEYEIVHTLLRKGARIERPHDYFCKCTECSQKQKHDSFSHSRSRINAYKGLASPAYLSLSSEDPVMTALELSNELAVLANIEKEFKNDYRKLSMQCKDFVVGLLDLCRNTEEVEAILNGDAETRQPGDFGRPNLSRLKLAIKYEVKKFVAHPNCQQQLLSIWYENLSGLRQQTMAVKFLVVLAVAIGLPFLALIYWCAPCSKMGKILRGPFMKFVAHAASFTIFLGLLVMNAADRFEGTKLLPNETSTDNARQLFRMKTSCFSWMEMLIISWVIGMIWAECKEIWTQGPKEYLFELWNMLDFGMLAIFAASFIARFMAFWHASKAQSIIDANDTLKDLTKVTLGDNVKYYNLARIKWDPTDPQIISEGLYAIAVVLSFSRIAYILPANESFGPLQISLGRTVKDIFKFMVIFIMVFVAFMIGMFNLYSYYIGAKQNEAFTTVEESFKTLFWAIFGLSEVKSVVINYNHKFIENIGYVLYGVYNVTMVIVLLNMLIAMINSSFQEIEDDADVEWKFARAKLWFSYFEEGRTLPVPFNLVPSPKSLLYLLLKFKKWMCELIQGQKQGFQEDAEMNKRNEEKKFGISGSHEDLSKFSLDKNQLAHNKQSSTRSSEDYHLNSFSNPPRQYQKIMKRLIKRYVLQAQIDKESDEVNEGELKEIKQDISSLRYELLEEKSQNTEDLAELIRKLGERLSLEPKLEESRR

Row | SMILES | outcome
1 | CC(C)C(=O)N1CCN(c2nc(-c3ccccc3)c3c(c2C#N)CCCC3)CC1 | inactive
2 | CC(=O)n1cc([C@@H]2C=C(C(=O)NCc3ccccc3)O[C@H](OCc3ccc(CO)cc3)C2)c2ccccc21 | inactive
3 | CCN1CCN(c2nc(N)c([N+](=O)[O-])c(Nc3ccc(C)c(C)c3)n2)CC1 | inactive
4 | CN1/C(=C\C=[N+](C)c2ccccc2)C(C)(C)c2ccccc21 | inactive
5 | COc1cc(NC(=O)C(C)Oc2ccccc2)cc(OC)c1 (stereo not drawn) | inactive
6 | CCCCc1ccc(NC(=O)CSc2nnc(C)c(=O)n2N)cc1 | inactive
7 | O=C(COc1ccc(Br)cc1Cl)c1ccc[nH]1 | inactive
8 | Clc1cc(/C=N\NC2=NCCN2)cc(Cl)n1 | inactive
9 | Cc1cc(OCC(=O)N2CCCC2)cc(C)c1Cl | inactive
10 | CCOC(=O)CC(NS(=O)(=O)c1ccc(OC)c(C)c1)c1cccc([N+](=O)[O-])c1 (stereo not drawn) | inactive
11 | O=C(COc1coc(CN2CCN(c3ccccc3F)CC2)cc1=O)Nc1ccccc1 | inactive
12 | CN(C)CCCNC(=O)/C=C/c1ccc(OCc2c(F)cccc2Cl)cc1 | inactive
13 | CC(C)c1cccc(OCCCCN(C)C)c1 | inactive
14 | CNc1oc(-c2ccccc2Cl)nc1P(=O)(c1ccccc1)c1ccccc1 | inactive
15 | Cc1ccc(C(=O)C[n+]2cccc3cc(C)ccc32)cc1 | inactive
16 | CCCN1CCN(C(=S)NCc2ccc(Cl)cc2)CC1 | inactive
17 | CC(=O)Nc1nc(-c2ccc3c(c2)CCN3C(=O)C2CC2)c(C)s1 | inactive
18 | COC(=O)c1ccccc1NC(=O)CCC(=O)N1CC(C)Oc2ccc(C)cc21 (stereo not drawn) | inactive
19 | CN1CCN(S(=O)(=O)c2ccc(Br)c3ccccc23)CC1 | inactive
20 | CC(C)(C)C(=O)NCCCc1nc2ccccc2n1CCCOc1ccc(Cl)cc1 | inactive

Row | SMILES | outcome
21 | CCN(CC)c1ccc(CNc2nc3ccccc3n2CCN2CCCCC2)cc1 | inactive
22 | O=[N+]([O-])c1ccc(S(=O)(=O)NCCCc2ccccc2)cc1 | inactive
23 | CC(=O)c1ccc(OCC(O)CN2CCN(S(=O)(=O)c3c(C)cc(C)cc3C)CC2)cc1 (stereo not drawn) | inactive
24 | CC(=O)c1ccc(N2CCN(c3ccc(S(=O)(=O)NCCCN(C)C)cc3[N+](=O)[O-])CC2)cc1 | inactive
25 | C=CCn1c(SCCN2CCCCC2)nc2c1c(=O)[nH]c(=O)n2C | inactive
26 | CCCN(C(=O)COC(=O)C12CCC(=O)N1c1ccccc1S2)c1c(N)n(Cc2ccccc2)c(=O)[nH]c1=O (stereo not drawn) | inactive
27 | Cc1cc(C(=O)CN2C(=O)C(=O)N(CC(C)C)C2=O)c(C)n1-c1ccccc1F | inactive
28 | C/C(=N\NC(=O)COc1ccc(C)cc1C(C)C)c1ccc(-n2ccnc2)cc1 | inactive
29 | COc1cc(/C=C2\C(=O)ON=C2c2ccccc2)cc(Cl)c1O | inactive
30 | CN(CC(=O)Nc1ccc(F)cc1)C(=O)COC(=O)C1CCN(c2ccc(C(F)(F)F)cn2)CC1 | inactive
31 | CCCN(CCC)CCCNC(=O)c1cc2c(=O)n(C)c3ccccc3c2n1C | inactive
32 | COc1ccccc1CC(=O)N1CCN(S(=O)(=O)c2ccccc2)CC1 | inactive
33 | O=C(COc1ccccc1)NC1CCCCCCC1 | inactive
34 | O=C(CC1C(=O)NCCN1C(=O)Nc1ccccc1)Nc1cc(Cl)cc(Cl)c1 (stereo not drawn) | inactive
35 | COc1ccc(NS(=O)(=O)c2cccc(C(=O)N3CCN(Cc4cc(OC)ccc4OC)CC3)c2)cc1 | inactive
36 | Cc1ccc(C(=O)c2no[n+]([O-])c2C(=O)c2ccc(C)cc2)cc1 | inactive
37 | O=C(NC1CCCC1)c1cc2ccccc2o1 | inactive
38 | COc1ccc(-n2cc(CNCc3cccnc3)c(-c3cccc(F)c3)n2)cc1 | inactive
39 | CN1CCCN(Cc2cccc3ccccc23)CC1 | inactive

target: Short transient receptor potential channel 4 (Mus musculus) (UniProt Q9QUQ5); experiment: calcium flux activators in TRPC4/5HT1a cells, counter-screen for TRPC4 activator project, cell-based, second counter screen, HEK293 TRPC4/5HT1a, Fluo-4 (AID 434977); settings: Fluo-4 calcium flux, at 10 µM; active compounds read high;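 as to activation: plate controls were assay buffer for no effect and maximal serotonin response for full effect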

Row | SMILES | outcome | activation
40 | CC(C)C(=O)N1CCN(c2nc(-c3ccccc3)c3c(c2C#N)CCCC3)CC1 | inactive | 
41 | CC(=O)n1cc([C@@H]2C=C(C(=O)NCc3ccccc3)O[C@H](OCc3ccc(CO)cc3)C2)c2ccccc21 | inactive | 
42 | CCN1CCN(c2nc(N)c([N+](=O)[O-])c(Nc3ccc(C)c(C)c3)n2)CC1 | inactive | 
43 | CN1/C(=C\C=[N+](C)c2ccccc2)C(C)(C)c2ccccc21 | inactive | 
44 | COc1cc(NC(=O)C(C)Oc2ccccc2)cc(OC)c1 (stereo not drawn) | inactive | 
45 | CCCCc1ccc(NC(=O)CSc2nnc(C)c(=O)n2N)cc1 | inactive | 
46 | O=C(COc1ccc(Br)cc1Cl)c1ccc[nH]1 | inactive | 
47 | Clc1cc(/C=N\NC2=NCCN2)cc(Cl)n1 | inactive | 
48 | Cc1cc(OCC(=O)N2CCCC2)cc(C)c1Cl | inactive | 
49 | CCOC(=O)CC(NS(=O)(=O)c1ccc(OC)c(C)c1)c1cccc([N+](=O)[O-])c1 (stereo not drawn) | inactive | 
50 | O=C(COc1coc(CN2CCN(c3ccccc3F)CC2)cc1=O)Nc1ccccc1 | inactive | 
51 | CN(C)CCCNC(=O)/C=C/c1ccc(OCc2c(F)cccc2Cl)cc1 | inactive | 
52 | CC(C)c1cccc(OCCCCN(C)C)c1 | inactive | 
53 | CNc1oc(-c2ccccc2Cl)nc1P(=O)(c1ccccc1)c1ccccc1 | inactive | 
54 | Cc1ccc(C(=O)C[n+]2cccc3cc(C)ccc32)cc1 | inactive | 
55 | CCCN1CCN(C(=S)NCc2ccc(Cl)cc2)CC1 | inactive | 
56 | CC(=O)Nc1nc(-c2ccc3c(c2)CCN3C(=O)C2CC2)c(C)s1 | inactive | 
57 | COC(=O)c1ccccc1NC(=O)CCC(=O)N1CC(C)Oc2ccc(C)cc21 (stereo not drawn) | inactive | 
58 | CN1CCN(S(=O)(=O)c2ccc(Br)c3ccccc23)CC1 | inactive | 
59 | CC(C)(C)C(=O)NCCCc1nc2ccccc2n1CCCOc1ccc(Cl)cc1 | inactive | 

Row | SMILES | outcome | activation
60 | CCN(CC)c1ccc(CNc2nc3ccccc3n2CCN2CCCCC2)cc1 | inactive | 
61 | O=[N+]([O-])c1ccc(S(=O)(=O)NCCCc2ccccc2)cc1 | inactive | 
62 | CC(=O)c1ccc(OCC(O)CN2CCN(S(=O)(=O)c3c(C)cc(C)cc3C)CC2)cc1 (stereo not drawn) | inactive | 
63 | CC(=O)c1ccc(N2CCN(c3ccc(S(=O)(=O)NCCCN(C)C)cc3[N+](=O)[O-])CC2)cc1 | inactive | 
64 | C=CCn1c(SCCN2CCCCC2)nc2c1c(=O)[nH]c(=O)n2C | inactive | 
65 | CCCN(C(=O)COC(=O)C12CCC(=O)N1c1ccccc1S2)c1c(N)n(Cc2ccccc2)c(=O)[nH]c1=O (stereo not drawn) | inactive | 
66 | Cc1cc(C(=O)CN2C(=O)C(=O)N(CC(C)C)C2=O)c(C)n1-c1ccccc1F | inactive | 
67 | C/C(=N\NC(=O)COc1ccc(C)cc1C(C)C)c1ccc(-n2ccnc2)cc1 | inactive | 
68 | COc1cc(/C=C2\C(=O)ON=C2c2ccccc2)cc(Cl)c1O | inactive | 
69 | CN(CC(=O)Nc1ccc(F)cc1)C(=O)COC(=O)C1CCN(c2ccc(C(F)(F)F)cn2)CC1 | inactive | 
70 | CCCN(CCC)CCCNC(=O)c1cc2c(=O)n(C)c3ccccc3c2n1C |  | 6.09% (active)
71 | COc1ccccc1CC(=O)N1CCN(S(=O)(=O)c2ccccc2)CC1 | inactive | 
72 | O=C(COc1ccccc1)NC1CCCCCCC1 | inactive | 
73 | O=C(CC1C(=O)NCCN1C(=O)Nc1ccccc1)Nc1cc(Cl)cc(Cl)c1 (stereo not drawn) | inactive | 
74 | COc1ccc(NS(=O)(=O)c2cccc(C(=O)N3CCN(Cc4cc(OC)ccc4OC)CC3)c2)cc1 | inactive | 
75 | Cc1ccc(C(=O)c2no[n+]([O-])c2C(=O)c2ccc(C)cc2)cc1 | inactive | 
76 | O=C(NC1CCCC1)c1cc2ccccc2o1 | inactive | 
77 | COc1ccc(-n2cc(CNCc3cccnc3)c(-c3cccc(F)c3)n2)cc1 | inactive | 
78 | CN1CCCN(Cc2cccc3ccccc23)CC1 | inactive | 
